{"source": "PubChem BioAssay (Tox21)", "note": "Records with an inconclusive call do not appear. A number with no mark means an inactive call. Active and inactive are the calls of the source. Calls come from the whole dose curve; as a rule, active = well fitted cell-killing curve with a large enough effect in the repeat runs; inconclusive = weak or mixed curves, or effect the other way; inactive = no such curve, though single readings can be large or run the other way. % is set by controls: 0 for no effect and ±100 for the full control effect; potency is the fitted concentration of half-maximal effect."}
{"assay": "Caspase-3/7 induction in CHO-K1 cells by small molecules, qHTS cell viability counter screen (AID 1346979); note: nearly all actives have a fitted effect of over 35% in size", "settings": "CellTiter-Fluor fluorescence, 17 h; series mostly up to 92.4 µM; activity change, negative = cytotoxicity: at the top concentration", "description": "National Center for Advancing Translational Sciences [NCATS]\nNIH Chemical Genomics Center [NCGC]\nU.S. Environmental Protection Agency [EPA]\nNational Institutes of Environmental Health Sciences [NIEHS]\nNational Toxicology Program [NTP]\nU.S. Food and Drug Administration [FDA]\nApoptosis is a process of programmed cell death and plays a central role in the development of multicellular organisms. It is a highly regulated process and induces cell death by activating caspases, which are the members of cysteine aspartic acid-specific protease (caspase) family. Caspases involved in apoptosis are classified by their mechanism of action as initiator caspases (caspase-2, -8, -9 and -10) and executioner caspases (caspase-3, -6, and -7). Inhibition of apoptosis results in number of cancers, autoimmune diseases, inflammatory diseases and viral infection. To identify small molecule compounds that induce apoptosis, a homogeneous, luminescent Caspase-Glo 3/7 assay was used. Wild type CHO-K1 cells were used to screen Tox21 libraries for identifying caspase-3/7 activity inducers. Also cytotoxicity of the compounds was tested in parallel by measuring the cell viability using CellTiter-Fluor assay system in the same wells.\nTox21 Assay Protocol Summary:\nCHO-K1 cells were dispensed at 1,500 per well in 5uL of culture medium into white solid bottom 1536-well plates (Corning Life Sciences, Corning, NY) using a Multidrop Combi (Thermo Scientific, Waltham, MA) dispenser. The assay plates were incubated at 37 C and 5% CO2 for 5hr, and then 23nL of compounds dissolved in DMSO and positive control were transferred using a Pintool station (Wako, San Diego, CA). The assay plates were incubated at 37C and 5% CO2 for 17hr. For cytotoxicity read, after 16hr incubation at 37C, 1uL CellTiter-Fluor reagent (Promega Corporation, Madison, WI) was added to each well of the assay plates using Flying Reagent Dispenser (FRD, Aurora Discovery, San Diego, CA). After 1hr incubation at 37C and 5% CO2, the fluorescence signal was quantified using a ViewLux plate reader (PerkinElmer, Shelton, CT)."}
{"smiles": "C=CCC1([C@H](C)CCC)C(=O)NC(=O)NC1=O", "activity change, negative = cytotoxicity": "-2.62%"}
{"smiles": "CCCCCCCCCCOC(=O)c1ccccc1C(=O)OCCCCCCCCCC", "activity change, negative = cytotoxicity": "6.22%"}
{"smiles": "Brc1ccccc1", "activity change, negative = cytotoxicity": "-3.27%"}
{"smiles": "CC1CC(CC2CCC(N)C(C)C2)CCC1N", "note": "(stereo not given)", "activity change, negative = cytotoxicity": "-10.7%"}
{"smiles": "CCCN(CC1CC1)c1c([N+](=O)[O-])cc(C(F)(F)F)cc1[N+](=O)[O-]", "activity change, negative = cytotoxicity": "0.484%"}
{"smiles": "NCC(CC(=O)O)c1ccc(Cl)cc1", "note": "(stereo not given)", "activity change, negative = cytotoxicity": "5.63% [at 0.349 µM]"}
{"smiles": "CCOP(=O)(OCC)SCCSCC", "activity change, negative = cytotoxicity": "-1.85%"}
{"smiles": "N#C/C(N)=C(/N)C#N", "activity change, negative = cytotoxicity": "0.725%"}
{"smiles": "CC(c1ccc(O)cc1)(c1ccc(O)cc1)c1ccc(O)cc1", "Potency": "68.6 µM (active)"}
{"smiles": "IC(I)=C(I)I", "Potency": "4.86 µM (active)"}
{"smiles": "CC(C)=CCOc1c2occc2cc2ccc(=O)oc12", "activity change, negative = cytotoxicity": "-2.46% [at 42.5 µM]"}
{"smiles": "Sc1ccccc1Cl", "activity change, negative = cytotoxicity": "4.6% [at 42.5 µM]"}
{"smiles": "II", "Potency": "54.5 µM (active)"}
{"smiles": "Cc1ccccc1CCl", "activity change, negative = cytotoxicity": "1.01%"}
{"smiles": "CCOP(=O)(OCC)Oc1ccc([N+](=O)[O-])cc1", "Potency": "inactive"}
{"smiles": "ClCc1cccc(Cl)c1", "activity change, negative = cytotoxicity": "-1.62% [at 42.5 µM]"}
{"smiles": "CN1C(=O)NC(=O)C(C)(C2=CCCCC2)C1=O", "note": "(stereo not given)", "activity change, negative = cytotoxicity": "8.13% [at 42.5 µM]"}
{"smiles": "CCN(C)N=O", "activity change, negative = cytotoxicity": "9.23%"}
{"smiles": "CC(Cl)Cl", "activity change, negative = cytotoxicity": "0.0573%"}
{"smiles": "[O-][Cl+]O", "activity change, negative = cytotoxicity": "6.05%"}
{"smiles": "CO/N=C(/C(=O)OC)c1ccccc1COc1ccccc1C", "Potency": "2.73 µM (active)"}
{"smiles": "O=[N+]([O-])c1ccccc1CCl", "activity change, negative = cytotoxicity": "-52.1%"}
{"smiles": "COc1nn(C(=O)NS(=O)(=O)c2ccccc2OC(F)(F)F)c(=O)n1C", "activity change, negative = cytotoxicity": "-0.596%"}
{"smiles": "CCCCNP(N)(N)=S", "activity change, negative = cytotoxicity": "11.9%"}
{"smiles": "O=C(O)C(F)(F)C(F)(F)C(F)(F)C(F)(F)C(F)(F)C(F)(F)C(F)(F)C(F)(F)C(F)(F)F", "activity change, negative = cytotoxicity": "-3.07%"}
{"smiles": "N#Cc1cc(I)c(O)c(I)c1", "Potency": "68.6 µM (active)"}
{"smiles": "CCC(Br)(CC)C(=O)NC(N)=O", "activity change, negative = cytotoxicity": "7.32%"}
{"smiles": "CCOP(=S)(Oc1ccc([N+](=O)[O-])cc1)c1ccccc1", "note": "(stereo not given)", "activity change, negative = cytotoxicity": "2.28%"}
{"smiles": "CCOC(=O)C(Cl)C(C)=O", "note": "(stereo not given)", "activity change, negative = cytotoxicity": "6.63%"}
{"smiles": "COC(=O)C(C)N(C(=O)Cc1ccccc1)c1c(C)cccc1C", "note": "(stereo not given)", "activity change, negative = cytotoxicity": "-1%"}
{"smiles": "C=CC(C)=O", "activity change, negative = cytotoxicity": "4.69%"}
{"smiles": "C#CCOC(C(=O)OCCN(C)C)(c1ccccc1)c1ccccc1", "activity change, negative = cytotoxicity": "-1.31% [at 42.5 µM]"}
{"smiles": "O=[N+]([O-])C(Br)(CO)CO", "Potency": "61.1 µM (active)"}
{"smiles": "CCOP(O)OCC", "activity change, negative = cytotoxicity": "0.082%"}
{"smiles": "C=COC(C)=O", "activity change, negative = cytotoxicity": "0.753%"}
{"smiles": "C=C(C#N)CCC#N", "activity change, negative = cytotoxicity": "4.5%"}
{"smiles": "CO/C=C(/C(=O)OC)c1ccccc1COc1cccc(C(F)(F)F)n1", "Potency": "0.385 µM (active)"}
{"smiles": "Nc1nc(N)nc(N)n1", "activity change, negative = cytotoxicity": "0.945%"}
{"smiles": "CC(C)(C)c1cc([N+](=O)[O-])cc([N+](=O)[O-])c1O", "Potency": "17.2 µM (active)"}
{"smiles": "COc1c(C(C)(C)C)cc([N+](=O)[O-])c(C)c1[N+](=O)[O-]", "activity change, negative = cytotoxicity": "-0.0594%"}
